# Pf Dd2 growth: Plasmodium falciparum Dd2 growth inhibition; P. falciparum Dd2 growth, SYBR Green, 72 h; Potency, µM (top dose mostly 28.9 µM), most hits filed as inhibitors; 4.3% of 120,000 active; AID 1347417; active means well fitted inhibition curve with a large enough effect; further: nearly all actives have a fitted effect of over 65% in size
#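 Readout: SYBR Green fluorescence, 485 nm excitation, 535 nm emission, after ~16 h lysis at 37C. Before that, Dd2-infected red cells (2.5% hematocrit) grew 72 h with compound, 29 uM top final concentration.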
# Numbers stand for hits; – = inactive; ! = repeats disagree; [ ] = another dose, or the depositor's remark. Shown is part of a subset that was picked to be rich in hits.
SMILES,Pf Dd2 growth
O=C(N1CCOCC1)N1CCN(C2CCNCC2)C(=O)C1,–
CCCOc1ccc(C(=O)N(Cc2ccco2)Cc2ccco2)cc1,–
COCc1cc(C[C@@H]2CC[C@H](O)[C@@H](CNCc3cccc(OC)c3)O2)no1,–
CNC(=O)c1cccnc1N1CC2CC(C1)[C@H]1CCCC(=O)N1C2 (some centres not stated),–
CCOC(=O)c1ccccc1NC(=O)Cn1c(=O)n(-c2ccc(CC)cc2)c(=O)c2c(C)c(C(=O)N(C)C)sc21,–
COCC(=O)N[C@@H]1CN(CC2CC2)CC[C@@H]1c1nc(C)no1,–[5.79 µM]
Cc1cc2nc(-c3cc(NC(=O)c4cc5ccccc5o4)ccc3Cl)oc2cc1C,–
Cc1cccc(OCC(=O)N2CCC[C@H]2c2nc(-c3ccc(F)cc3)no2)c1,–
CCN(CC)C(=O)CC[C@H]1CNC(=O)[C@@H]2[C@@H](CCN2C(C)C)N1C,–
Cc1cc(C(=O)N2CCCN(C)c3ccccc32)nn1C,–
CCOC(=O)c1cccc(NC(=O)N2CC[C@@H](CC(=O)Nc3nccs3)[C@@H](CC)C2)c1,–
CCc1ccc(NC(=O)c2cc3c(=O)n(Cc4cccs4)ccc3nc2C)cc1,13µM
Cc1ccc(-n2c(SCC(N)=O)nc3c([nH]c4ccccc43)c2=O)cc1,–
CC#CCn1cc2c3c(cccc31)[C@H](CC(C)C)N[C@H](C(=O)N1CCOCC1)C2,–
O=C1CC2CCN(C(=O)Cc3ccccc3)CC2CCN1 (configuration not stated),–
COc1ccc(C(=O)N2C[C@@H](COc3ccccc3)[C@H](C(N)=O)C2)cn1,–
CCOC(=O)N1CCc2c(sc3c2c(=O)n(Cc2ccccc2)c(=O)n3Cc2c(F)cccc2Cl)C1,3.2µM
CNC(C)c1ccc(Oc2ccccc2)cc1 (configuration not stated),11.2µM
CCOC(=O)N1CCc2c(sc3c2c(=O)n(-c2ccccc2)c(=O)n3CC(=O)Nc2ccc(OC)cc2OC)C1,4.5µM
Cn1c(CO[C@H]2CN(C(=O)c3ccc(Cl)cc3)C[C@H]2F)nc2ccccc21,–
Cc1cc(OCC(=O)N(Cc2ccc(N(C)C)cc2)Cc2ccco2)cc(C)c1Cl,–
CCC(=O)N1Cc2ccccc2CC2(CCN(CC3CCNC3)C2)C1 (configuration not stated),–
O=c1c2sc3ccccc3c2n(Cc2cccc(C(F)(F)F)c2)c(=O)n1Cc1ccc(F)cc1,11µM
CCOc1ccc(OCC)c(NC(=O)C2CCCN(S(=O)(=O)c3ccc(C)cc3)C2)c1 (configuration not stated),–
COc1cncc([C@@H](NC(=O)Cc2cn3ccsc3n2)C2CC(O)C2)c1 (some centres not stated),–
SMILES,Pf Dd2 growth
CCOc1cccc(CC(=O)N2CCc3c([nH]c4ccccc34)C2c2ccc(SC)cc2)c1OCC (configuration not stated),7.9µM
Cc1ccc(CNC(=O)c2nnn3cc(-c4ccc(F)cc4)[nH]c(=O)c23)cc1,–
Cc1ccccc1-c1nn(-c2ccc(F)cc2F)cc1CN1CCC(O)CC1,11.2µM
COc1ccc(C)cc1NC(=O)N1CCC(Oc2ncccc2C(=O)N2CCOCC2)C1 (configuration not stated),–
COc1ccccc1N1CCN(CCCNC(=O)c2cnn(-c3ccc(C)c(C)c3)c2C2CCN(C(=O)OC(C)(C)C)CC2)CC1,5.62µM
COCc1cc(C[C@@H]2C[C@H](NC(=O)CC(C)(C)C)C2(C)C)no1,–
O=C(CCc1nnn2c1CN(C(=O)Cc1c[nH]c3ccccc13)CC2)N1CCCC1,–
Cc1ccc(Cl)cc1N(C)C(=O)c1cc2c(Cl)nc3ccccc3c2s1,–
CCNC(=O)N1CCC(c2noc(-c3ccncc3)n2)C1 (configuration not stated),–[5.79 µM]
COCc1cc(C[C@@H]2CC[C@H](O)[C@@H](CNC3CCN(C)CC3)O2)no1,–
COc1ccc(-n2ncc3c(N4CCN(c5cccc(C)c5)C(C)C4)ncnc32)cc1 (configuration not stated),5.6µM
CCc1ccc(Nc2nc(-c3cc4cccc(OC)c4oc3=O)c(CC)s2)cc1,11µM
O=C(c1ccco1)N1CCC(F)(c2nc(-c3ccncc3)no2)CC1,–
COc1ccccc1CC(=O)N1CCN(C(=O)c2nnn3c2COC(c2ccc(Cl)cc2)C3)CC1 (configuration not stated),–
N#CC1CCN(C(=O)C2(c3ccc(Cl)cc3)CCOCC2)CC1,–
CCOc1ccc(NS(=O)(=O)c2cc(Br)cc3c2N(C(=O)C2CC2)CC3)cc1,–
O=C1N2CCCC2CN1C1CCN(Cc2ccc(OC(F)(F)F)cc2)CC1 (configuration not stated),–
Cc1ccc(Cl)cc1N1CCN(C(=O)CCNS(=O)(=O)c2ccc3c(c2)CCN3C(=O)C2CC2)CC1,–
COCC1CN(C)CC12CCN(Cc1ccncc1)CC2 (configuration not stated),–
